HCMV antiviral – blocks human cytomegalovirus replication; activity change, negative = inhibition, % at 57.5 µM; 4.5% of 410,000 active; AID 1259415; HFF cells, HCMV-luciferase reporter, 72 h; stronger effect = lower value; in the data active means activity change below about -60%; inconclusive means no clear call, values can overlap the other calls; inactive means above about -39%; further: on the % scale 0 is the no-effect control and ±100 the full control effect
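Cell-based, HFFs, 1000 cells/well, 16 h 37C; cpds in DMSO + HCMV-luc, MOI 1 PFU/cell; 72 h 37C; OneGlo luminescence after 5 min RT; norm. to buffer vs Salinomycin 10uM.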
Pf growth 48h – inhibits P. falciparum growth in the first generation, 48 h. P. falciparum luciferase growth in erythrocytes, 48 h. Potency, µM (titrated, usually from 28.7 µM), for the others: at the top dose activity change, negative = inhibition, hits mostly inhibitors. 5.9% of 310,000 active. AID 504832; further: potency means the concentration at half of the fitted maximal effect; on the % scale 0 is the no-effect control and ±100 the full control effect
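Luciferase-expressing parasites in RBCs, 2% Hct / 0.1% parasitemia final; RPMI 1640 + 0.5% Albumax; 37 C, 5% CO2, one generation; luminescence read-out, lower signal = inhibition.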
Pf growth 96h – P. falciparum growth inhibition at 96 hours. Potency, µM (titrated, usually from 28.7 µM), for the others: at the highest dose activity change, negative = inhibition, most hits filed as inhibitors. AID 504834. P. falciparum luciferase reporter growth, 96 h. 6.9% of 320,000 active; further: potency means the concentration at half of the fitted maximal effect; on the % scale 0 is the no-effect control and ±100 the full control effect
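Plates of compound plus infected erythrocytes (2% hematocrit, 0.05% parasitemia final) incubate 96 hours, 37 C, 5% CO2. Detection reagent added; reduced luminescence from the parasites' luciferase reporter flags inhibition.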
Shiga inhibitor – inhibitors of Shiga toxin in Vero cells | Vero cells, Shiga toxin protein synthesis inhibition reporter | inhibition, % at 38.7 µM | 9.2% of 290,000 active | AID 2315; in the data active means inhibition mostly above about 28%, no sharp cut-off; inactive means mostly below about 43%; further: 0% is about no effect
CHX counter – counter-screen for Shiga toxin inhibitors: cycloheximide protein synthesis inhibition. cell reporter, cycloheximide protein synthesis inhibition counterscreen. max response, %. 12% of 300,000 active; in the data active means max response mostly above about 13%, no sharp cut-off; inactive means mostly below about 14%; further: read at 38.3 µM for the half of the compounds with a filed dose; 0% is about no effect
Active calls of the source: *; ? = inconclusive; / = no result given; ! = not confirmed by another sample. In the library only some 20% were active in any assay of this set; here they are far more common. Unless noted, the call rests on the fitted dose curve; in most records, active means well fitted inhibition curve with a large enough effect; inconclusive means small, poorly fitted or top-dose-only effect, or another doubt; inactive means no such curve, though single readings can be large or run the other way.

SMILES	HCMV antiviral	Pf growth 48h	Pf growth 96h	Shiga inhibitor	CHX counter
CC(C)[C@@H]1C=C(C(=O)O)O[C@H](OCCCCO)C1	11.6	-8.0%	13.3%	-0.6	-3.3
CCOC(=O)[C@H]1[C@H]2COc3ccc(C)cc3[C@@H]2N2C(=O)CN(Cc3ccco3)C(=O)[C@@]12C	0.0	?	0.7%	/	/
O=C(C=Cc1ccco1)c1ccc2ccccc2c1	18.9	/	/	/	/
COc1ccc(Nc2nc(Nc3ccc(OC)cc3)nc(-n3[nH]c(=O)c(C)c3C)n2)cc1	13.3	2.62µM*	/	-3.0	8.0
CCNC(=O)c1ccccc1CCc1ccccc1	?	15.6%	33.0%	19.1	-2.7
COc1ccc(-c2nnc(SCC(=O)Nc3nc4ccccc4s3)n2C)cc1	79.9	0.2%	/	-12.7	1.5
Cc1onc(-c2ccccc2)c1-c1n[nH]c(=S)n1-c1ccccc1	-8.6	/	/	/	/
Cc1c(NC(=O)c2ccc(S(=O)(=O)N3CCOCC3)cc2)c(=O)n(-c2ccccc2)n1C	-27.2	-3.2%	-12.1%	-22.4	0.7
Cc1ccc(NC(=O)c2ccc3c(c2)OCCO3)cc1S(=O)(=O)Nc1cccc(Cl)c1	-33.4	46.5%	81.0%	87.8*	45.4*
N#Cc1ccc(NC(=O)Cn2cnc(S(=O)(=O)N3CCc4ccccc43)c2)cc1	3.8	1.1%	11.7µM*	1.1	14.4
N#Cc1ccc(NC(=O)COCc2cc(-c3ccc4c(c3)OCO4)on2)cc1	9.1	/	/	/	/
O=C(CCS(=O)(=O)c1ccc(Br)s1)Nc1cc(C(F)(F)F)cc(C(F)(F)F)c1	-89.7*	/	/	/	/
Cc1ccc(-c2nc(C#N)c(NCCN3CCCCC3)o2)cc1	10.0	-20.9%	-19.0%	24.8*	15.2*
CC(C)(C)c1ccc(S(=O)(=O)Nc2ccc(Cc3ccncc3)cc2)cc1	?	?	?	56.2	22.2*
COc1ccc(CNC(=O)c2ccc(Br)cc2)cc1	-22.3	21.3%	45.5%	62.9	12.8*
Cc1sc2ncnc(N3CCC(C(=O)Nc4nc(-c5cccs5)cs4)CC3)c2c1C	15.6	?	10.4µM*	/	/
COC(=O)C1=C(C)N(Cc2cccnc2)C(=O)/C1=C\c1sccc1C	115.2	?	50.4%	19.4	1.2
COc1ccc(CCNC(=O)CSc2nnc(-c3ccco3)c(-c3ccco3)n2)cc1OC	/	-15.4%	34.2%	-5.3	-3.2
COc1ccccc1C(=O)C1CCCN(C(=O)c2cccnc2SC)C1 (stereo not given)	-32.2	5.22µM*	67.5%	12.2	7.1
O=C(NCc1cccs1)C(=O)c1c[nH]c2ccccc12	-32.9	114.9%	101.0%	90.2	33.2*
COc1ccc(C(=O)N2CCN(c3ccc(NC(=O)c4ccco4)cc3)CC2)cc1	-75.6*	18.5%	0.4%	0.4	-1.1
O=C(NC1CCCCCC1)C1CCN(C(=O)N2CCOc3ccc(Cl)cc32)CC1	9.6	/	/	/	/
CCOC(=O)c1csc(N)n1	-39.0	125.8%	-24.7%	80.3*	33.9*
O=C(NCCc1ccc(O)cc1)c1ccc(Cl)cc1	95.7	127.2%	107.1%	69.5*	55.8*
CC(SCc1ccccc1)C(=O)Nc1ccc2c(c1)OCO2 (stereo not given)	-34.2	/	5.5%	44.4	37.1*
SMILES	HCMV antiviral	Pf growth 48h	Pf growth 96h	Shiga inhibitor	CHX counter
Cc1nc2ccn(Cc3ccccc3)c(=O)c2cc1C(=O)N1CCN(c2ccccc2)CC1	-9.3	-9.8%	78.2%	-4.6	-2.7
Cc1ccc2c(c1)cc1c(=O)n(CC(=O)NCCN3CCCC3)nc(C)n12	/	23.7%	9.28µM*	1.3	1.7
CCOC(=O)C1CCCN(C(=O)c2nn(-c3ccc(C)cc3)c(=O)n(C)c2=O)C1 (stereo not given)	7.4	/	/	/	/
COc1cc(/C=C/C(=O)N2C(=O)c3cccc(N)c3C2=O)cc(OC)c1OC	15.7	?	?	11.4	-3.1
CCOC(=O)c1c(NC(=O)CN2CCCCC2)sc(C)c1C	-4.2	-18.8%	-7.1%	-11.1	-2.1
CCN(CC)c1ccc(NC(=O)c2cncc(Br)c2)cc1	?	-9.6%	4.8%	59.8*	42.8*
COc1cccc(NC(=O)c2ccccc2Oc2ccccc2)c1	-28.3	-49.2%	?	13.6	-1.7
COc1ccc(-n2cnc3cc([N+](=O)[O-])ccc32)cc1	?	4.1%	?	50.8	9.8
O=C(NCc1ccc(Cl)cc1Cl)Nc1ccccc1	24.8	/	/	/	/
Cc1cc(C)c(NC(=O)C2CC3CCC2C3)c(C)c1 (stereo not given)	0.9	10.4µM*	25.0%	32.6	14.8*
COc1ccc(N(C)C(=S)Nc2ccc3nc(C)c(C)nc3c2)cc1	-33.3	36.5%	2.33µM*	-1.4	-2.4
CCc1cc(C(=O)NNC(=S)NC(C)c2ccccc2)cs1 (stereo not given)	-73.1*	19.6%	/	-25.1	-3.2
COc1ccc(CCCc2nnc(SCC(=O)Nc3nc(C)cs3)n2C)cc1C	22.3	13.1µM*	/	-12.8	-2.4
CCSc1ccc2c(c1)N(CCCN1CCN(C)CC1)c1ccccc1S2	-38.2	9.28µM*	?	/	/
CCCn1c(SCc2nc(N)nc(N3CCCCC3)n2)nc2c1c(=O)n(C)c(=O)n2C	48.2	-7.0%	-23.4%	-18.1	-6.1
CCC(=O)N1CCN(c2ccc(NC(=S)NC(=O)COc3ccccc3)cc2)CC1	-33.3	-10.0%	14.7µM*	1.7	-2.9
Cc1cccc(N2CCN(C(=O)Cn3nc(C)c4sc5ccccc5c4c3=O)CC2)c1C	9.3	/	/	/	/
O=C(COC(=O)c1ccc(Cl)nc1)Nc1ccc2c(c1)OCCO2	2.9	0.0%	-3.5%	/	/
Cc1onc(-c2c(F)cccc2Cl)c1C(=O)OCC(=O)Nc1cccc(S(=O)(=O)N(C)C)c1	-70.0*	/	/	/	/
CN1CCCC(OC(=O)c2ccc3c(c2)OCCO3)C1 (stereo not given)	82.9	45.4%	/	21.5	13.3*
CN1CCN(c2ncc3c(n2)CCN(Cc2ccc(Br)s2)C3)CC1	-4.1	/	/	/	/
Cc1csc(NC(=O)CSc2ncnc3c2cnn3-c2ccccc2Cl)n1	/	0.0%	-2.2%	-10.4	2.0
CC(=O)Nc1cccc(NC(=O)Nc2ccc(C)c(Cl)c2)c1	-4.5	30.4%	30.2%	47.6*	29.8*
Cc1ccc2nc(-c3ccc(SCC(=O)Nc4nnc(C)s4)nc3)[nH]c2c1	27.1	-40.6%	26.7%	51.3*	69.5*
COc1ccc(-c2nnc(SCC(=O)NCc3cccs3)n2CC(C)C)cc1	-6.8	/	?	-7.3	1.5
O=C(O)c1ccc(-c2noc(-c3ccccc3Cl)n2)cc1	109.3	/	/	/	/
O=C(Nc1ccc(Cn2ccnc2)cc1)c1cccc(C(F)(F)F)c1	-9.5	?	?	-7.3	2.7
CC(C(=O)Nc1sc2c(c1C#N)CCCCC2)N1C(=O)c2ccccc2C1=O (stereo not given)	-1.9	?	22.1%	10.2	1.3
